# Assay results reported in ChEMBL document CHEMBL3988442, “University of Dundee, Small-Polar-MMV Screening Library” (2021).
# For some of these results: Entries with a potency or affinity are not part of this list.
# Experiments:
# Design in all cases: scale not given: direction of the effect not stated beside the values
# [1] = target: Protein translocase subunit SecA (Escherichia coli (strain K12)) (UniProt P10408); test: Assay to Identify E. coli SecA ATPase Inhibitors; format: functional; details: 30 µM
# Chain of Protein translocase subunit SecA (Escherichia coli (strain K12)) (P10408 whole entry): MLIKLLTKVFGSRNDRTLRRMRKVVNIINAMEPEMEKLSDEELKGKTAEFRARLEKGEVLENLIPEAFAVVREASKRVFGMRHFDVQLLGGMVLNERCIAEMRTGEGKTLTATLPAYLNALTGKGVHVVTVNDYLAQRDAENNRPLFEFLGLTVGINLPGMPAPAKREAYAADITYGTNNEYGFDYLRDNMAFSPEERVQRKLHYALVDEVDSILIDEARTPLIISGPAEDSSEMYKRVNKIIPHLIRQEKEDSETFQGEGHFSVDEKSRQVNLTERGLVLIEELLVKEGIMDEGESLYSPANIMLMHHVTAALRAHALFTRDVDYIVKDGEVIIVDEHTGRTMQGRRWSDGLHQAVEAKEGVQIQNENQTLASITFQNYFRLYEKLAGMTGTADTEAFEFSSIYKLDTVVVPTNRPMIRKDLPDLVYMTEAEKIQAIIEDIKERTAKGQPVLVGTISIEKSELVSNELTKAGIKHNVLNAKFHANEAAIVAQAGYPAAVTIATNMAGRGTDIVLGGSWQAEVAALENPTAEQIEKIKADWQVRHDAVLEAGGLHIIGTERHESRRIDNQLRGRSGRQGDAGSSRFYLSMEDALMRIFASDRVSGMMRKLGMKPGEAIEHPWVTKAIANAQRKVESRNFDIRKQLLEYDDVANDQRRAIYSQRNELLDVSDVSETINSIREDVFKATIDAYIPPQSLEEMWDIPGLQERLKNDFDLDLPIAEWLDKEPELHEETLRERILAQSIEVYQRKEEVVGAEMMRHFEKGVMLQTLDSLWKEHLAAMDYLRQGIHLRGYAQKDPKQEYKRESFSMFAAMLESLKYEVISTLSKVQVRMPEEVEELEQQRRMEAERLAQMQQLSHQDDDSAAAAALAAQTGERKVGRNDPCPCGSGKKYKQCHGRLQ
# [2] = target: T1, Ubiquitin-activating enzyme e1, putative (Leishmania donovani (strain BPK282A1)) (UniProt E9BSI1); test: Leishmania donovani Ubiquitin Activating Enzyme (LdE1); format: functional; details: 30 µM
# T1 sequence (whole entry): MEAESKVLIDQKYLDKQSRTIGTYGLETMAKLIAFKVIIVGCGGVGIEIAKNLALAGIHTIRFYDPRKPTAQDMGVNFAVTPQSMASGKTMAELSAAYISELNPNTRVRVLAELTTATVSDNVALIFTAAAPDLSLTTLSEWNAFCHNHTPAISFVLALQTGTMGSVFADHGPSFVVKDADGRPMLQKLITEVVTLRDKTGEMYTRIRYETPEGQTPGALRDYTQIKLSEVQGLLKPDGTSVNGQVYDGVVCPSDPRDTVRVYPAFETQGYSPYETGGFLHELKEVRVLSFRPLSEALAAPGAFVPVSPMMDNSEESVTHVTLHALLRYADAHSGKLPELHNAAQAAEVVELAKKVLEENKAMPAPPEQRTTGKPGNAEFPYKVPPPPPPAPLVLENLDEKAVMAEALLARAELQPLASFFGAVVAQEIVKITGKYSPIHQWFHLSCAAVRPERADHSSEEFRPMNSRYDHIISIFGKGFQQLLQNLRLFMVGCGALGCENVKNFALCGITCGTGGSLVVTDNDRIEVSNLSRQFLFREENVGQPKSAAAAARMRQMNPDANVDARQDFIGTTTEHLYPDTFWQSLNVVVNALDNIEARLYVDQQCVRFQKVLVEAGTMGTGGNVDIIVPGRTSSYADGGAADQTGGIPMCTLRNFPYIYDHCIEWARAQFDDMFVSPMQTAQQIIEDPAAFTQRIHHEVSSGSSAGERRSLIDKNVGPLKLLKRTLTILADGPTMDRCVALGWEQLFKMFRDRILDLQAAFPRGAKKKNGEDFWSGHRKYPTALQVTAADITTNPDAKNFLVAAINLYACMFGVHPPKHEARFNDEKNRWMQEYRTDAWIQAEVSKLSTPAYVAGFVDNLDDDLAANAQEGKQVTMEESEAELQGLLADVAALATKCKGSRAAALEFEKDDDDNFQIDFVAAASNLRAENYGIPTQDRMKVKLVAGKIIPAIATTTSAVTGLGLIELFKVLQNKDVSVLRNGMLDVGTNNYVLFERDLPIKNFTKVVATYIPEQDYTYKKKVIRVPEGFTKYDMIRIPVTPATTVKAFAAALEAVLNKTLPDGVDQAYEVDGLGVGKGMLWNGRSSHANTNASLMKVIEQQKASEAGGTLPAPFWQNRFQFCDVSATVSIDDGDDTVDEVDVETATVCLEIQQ
# [3] = target: AMP-activated protein kinase, AMPK (Homo sapiens) (UniProt P54646+O43741+P54619+Q9UGJ0+Q9Y478+Q13131+Q9UGI9); test: AMP-dependent Kinase enzyme assay. An in vitro enzyme assay that detects ADP turnover that is directly proportional to AMPK activity. This uses naive AMPK that is activated during the assay with MK-8722; format: functional; details: 30 µM
# [4] = target: Sialic acid-binding Ig-like lectin 9 (Homo sapiens) (UniProt Q9Y336); test: Hs-Siglec9 ALPHAscreen SOP 20170721; details: 10 µM
# Chain of Sialic acid-binding Ig-like lectin 9 (Homo sapiens) (Q9Y336 whole entry): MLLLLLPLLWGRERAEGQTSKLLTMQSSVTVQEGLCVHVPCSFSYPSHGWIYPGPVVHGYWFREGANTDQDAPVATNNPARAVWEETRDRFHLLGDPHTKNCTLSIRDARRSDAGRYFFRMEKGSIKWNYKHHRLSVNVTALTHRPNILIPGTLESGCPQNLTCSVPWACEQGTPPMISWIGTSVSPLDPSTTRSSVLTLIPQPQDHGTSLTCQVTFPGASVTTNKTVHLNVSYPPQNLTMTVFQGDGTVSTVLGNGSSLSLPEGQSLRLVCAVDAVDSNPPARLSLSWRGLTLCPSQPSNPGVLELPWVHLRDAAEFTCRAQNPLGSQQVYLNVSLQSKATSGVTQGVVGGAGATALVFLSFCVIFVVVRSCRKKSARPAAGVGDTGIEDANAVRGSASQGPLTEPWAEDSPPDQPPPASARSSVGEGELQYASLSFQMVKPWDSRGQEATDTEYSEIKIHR
# [5] = test system: Trypanosoma cruzi; test: Trypanosoma cruzi phosphomannomutase and mannose-1-phosphate guanylyltransferase assay; format: functional; details: 10 µM
# [6] = target: T2, Arginase-2, mitochondrial (Homo sapiens) (UniProt P78540); test: in vitro enzyme assay to detect the production of urea directly proportional to the activity of Arginase II; format: functional; details: 33.3 µM; note: in the data most compounds retested in dose-response had high values
# T2 sequence (whole entry): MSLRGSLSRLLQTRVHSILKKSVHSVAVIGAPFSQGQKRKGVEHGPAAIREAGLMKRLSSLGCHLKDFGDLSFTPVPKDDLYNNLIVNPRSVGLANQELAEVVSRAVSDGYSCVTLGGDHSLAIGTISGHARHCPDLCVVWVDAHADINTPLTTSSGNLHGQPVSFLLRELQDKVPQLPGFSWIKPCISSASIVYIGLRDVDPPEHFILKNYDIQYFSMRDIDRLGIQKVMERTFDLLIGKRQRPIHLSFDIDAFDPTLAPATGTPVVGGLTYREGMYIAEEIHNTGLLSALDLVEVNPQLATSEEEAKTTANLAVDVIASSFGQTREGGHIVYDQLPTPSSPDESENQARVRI
# [7] = target: T3, Proteasome subunit beta (Trypanosoma cruzi) (UniProt O96673); test: Trypanosoma cruzi proteasome chymotrypsin-like activity (TcProtChymo) assay.; note: in the data most compounds retested in dose-response had high values; format: functional; details: 9.37 µM
# T3 sequence (whole entry): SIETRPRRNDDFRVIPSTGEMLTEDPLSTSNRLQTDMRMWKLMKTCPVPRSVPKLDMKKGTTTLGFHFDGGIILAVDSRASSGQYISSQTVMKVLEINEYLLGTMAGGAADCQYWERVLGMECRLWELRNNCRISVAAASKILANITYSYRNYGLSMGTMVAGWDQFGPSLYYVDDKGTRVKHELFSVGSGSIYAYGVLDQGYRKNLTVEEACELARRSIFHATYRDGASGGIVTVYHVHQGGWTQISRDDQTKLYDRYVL
# [8] = organism: Homo sapiens; test: To identify inhibition of the IFN signalling (Jak-Stat) pathway via expression of an eGFP reporter gene under the control of an IFN-stimulated response element (ISRE) containing MxA promoter.; format: functional; details: 30 µM
# [9] = target: T4, Tyrosyl-tRNA synthetase, putative (Trypanosoma cruzi (strain CL Brener)) (UniProt Q4DSP6); test: Trypanosoma cruzi tyrosyl tRNA synthetase (TcYRS) _High Tyrosine SOP; format: functional; details: 30 µM; note: in the data most compounds retested in dose-response had high values
# T4 sequence (whole entry): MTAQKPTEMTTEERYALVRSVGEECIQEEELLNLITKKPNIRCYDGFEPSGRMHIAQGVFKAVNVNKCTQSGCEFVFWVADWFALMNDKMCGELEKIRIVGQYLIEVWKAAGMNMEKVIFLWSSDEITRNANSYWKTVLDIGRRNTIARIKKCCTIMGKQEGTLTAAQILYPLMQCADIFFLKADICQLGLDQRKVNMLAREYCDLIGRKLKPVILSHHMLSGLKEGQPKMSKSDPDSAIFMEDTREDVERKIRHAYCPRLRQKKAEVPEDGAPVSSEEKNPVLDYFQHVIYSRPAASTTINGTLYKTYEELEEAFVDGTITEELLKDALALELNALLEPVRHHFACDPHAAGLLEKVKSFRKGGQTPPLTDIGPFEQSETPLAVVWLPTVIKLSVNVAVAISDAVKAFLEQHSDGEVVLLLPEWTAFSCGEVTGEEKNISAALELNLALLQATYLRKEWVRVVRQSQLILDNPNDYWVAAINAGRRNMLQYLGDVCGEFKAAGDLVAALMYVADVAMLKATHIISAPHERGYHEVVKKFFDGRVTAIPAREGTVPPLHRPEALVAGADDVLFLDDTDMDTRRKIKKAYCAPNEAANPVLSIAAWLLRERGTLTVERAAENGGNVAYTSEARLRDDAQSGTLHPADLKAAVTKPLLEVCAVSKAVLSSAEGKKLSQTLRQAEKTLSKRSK
# [10] = target: T4, Tyrosyl-tRNA synthetase, putative (Trypanosoma cruzi (strain CL Brener)); test: Trypanosoma cruzi tyrosyl tRNA synthetase (TcYRS) SOP; format: functional; details: 30 µM
# [11] = target: Chromo domain-containing protein 1 (Saccharomyces cerevisiae (strain ATCC 204508 / S288c) (Baker's yeast)) (UniProt P32657); test: ScCHD-1 Enzyme Inhibition Assay; format: functional; details: 30 µM; note: in the data most compounds retested in dose-response had high values
# Chain of Chromo domain-containing protein 1 (Saccharomyces cerevisiae (strain ATCC 204508 / S288c) (Baker's yeast)) (P32657 whole entry, the tested form may be a part): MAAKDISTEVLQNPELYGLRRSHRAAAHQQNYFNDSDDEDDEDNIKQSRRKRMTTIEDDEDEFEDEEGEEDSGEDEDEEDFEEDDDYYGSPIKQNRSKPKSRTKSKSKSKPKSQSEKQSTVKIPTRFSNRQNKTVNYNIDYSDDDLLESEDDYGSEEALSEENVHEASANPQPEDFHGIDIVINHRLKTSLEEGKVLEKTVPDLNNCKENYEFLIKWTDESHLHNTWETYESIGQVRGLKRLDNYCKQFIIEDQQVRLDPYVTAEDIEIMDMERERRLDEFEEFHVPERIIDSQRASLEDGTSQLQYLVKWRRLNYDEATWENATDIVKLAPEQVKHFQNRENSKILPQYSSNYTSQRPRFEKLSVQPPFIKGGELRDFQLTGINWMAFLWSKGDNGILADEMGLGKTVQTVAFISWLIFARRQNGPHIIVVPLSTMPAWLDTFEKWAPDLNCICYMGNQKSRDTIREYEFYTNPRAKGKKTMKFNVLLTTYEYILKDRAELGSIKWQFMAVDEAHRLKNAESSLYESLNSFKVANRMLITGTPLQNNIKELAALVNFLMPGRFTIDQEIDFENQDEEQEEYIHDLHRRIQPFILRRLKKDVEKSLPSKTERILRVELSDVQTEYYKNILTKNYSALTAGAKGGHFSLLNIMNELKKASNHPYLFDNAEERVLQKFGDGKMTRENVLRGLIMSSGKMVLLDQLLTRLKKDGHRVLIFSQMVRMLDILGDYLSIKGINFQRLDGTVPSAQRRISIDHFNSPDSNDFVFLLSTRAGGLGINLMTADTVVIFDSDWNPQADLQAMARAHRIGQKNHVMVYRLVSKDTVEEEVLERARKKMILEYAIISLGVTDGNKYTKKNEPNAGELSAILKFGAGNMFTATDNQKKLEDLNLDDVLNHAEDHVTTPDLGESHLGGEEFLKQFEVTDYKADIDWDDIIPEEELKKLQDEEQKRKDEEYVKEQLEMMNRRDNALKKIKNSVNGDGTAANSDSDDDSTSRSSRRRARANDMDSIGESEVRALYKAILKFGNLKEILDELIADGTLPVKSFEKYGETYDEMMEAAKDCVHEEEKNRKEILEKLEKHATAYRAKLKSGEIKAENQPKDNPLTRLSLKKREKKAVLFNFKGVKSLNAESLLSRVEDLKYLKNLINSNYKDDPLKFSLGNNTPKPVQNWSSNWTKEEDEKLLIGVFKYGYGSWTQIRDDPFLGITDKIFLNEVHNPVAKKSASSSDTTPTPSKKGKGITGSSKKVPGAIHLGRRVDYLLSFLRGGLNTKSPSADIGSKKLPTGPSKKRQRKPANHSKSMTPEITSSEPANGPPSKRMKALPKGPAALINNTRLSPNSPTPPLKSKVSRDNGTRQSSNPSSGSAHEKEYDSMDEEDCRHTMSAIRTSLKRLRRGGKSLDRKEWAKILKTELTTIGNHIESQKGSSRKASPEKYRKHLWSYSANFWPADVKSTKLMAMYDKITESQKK
SMILES,Percent Effect [1] [%],Percent Effect [2] [%],Percent Effect [3] [%],Percent Effect [4] [%],Percent Effect [5] [%],Percent Effect [6] [%],Percent Effect [7] [%],Percent Effect [8] [%],Percent Effect [9] [%],Percent Effect [10] [%],Percent Effect [11] [%]
CC(C(=O)N1CCN(c2ccccc2Cl)CC1)n1cncn1 (configuration not stated),-2.18,11.4,2.71,2.76,1.33,-1.07,15.3,5.34,0,10.1,-25.6
Cc1cc2n(n1)CC(CNCc1ccnc(-n3ccnc3C)c1)CN2 (configuration not stated),-2.38,26.3,-14.2,-7.03,7.52,-4.98,22.9,4.37,3.43,17.1,-13.8
CC(C)C(NC(=O)NCC1(CO)CC1)c1nnc2n1CCC2 (configuration not stated),-7.18,13.5,2.82,15.2,2.54,4.58,11.2,10.4,7.92,11,-9.98
COc1cccc(COCC(=O)N2CCCC(n3ccnc3)C2)c1 (configuration not stated),-4.67,18.9,21.3,-4.82,-6.13,0.802,3.06,10.7,6.4,11.1,-5.14
CCOc1cccc(C(C)NCc2ccc(OC)c(OC)c2OC)c1 (configuration not stated),-3,16,-4.66,15.5,8.08,4.69,11.2,43.6,7.1,21,-6.92
CC(=O)Nc1ccc(-n2ccc3nc(N4CCCC4)ncc3c2=O)cc1,-3.46,-9.33,1.45,1.82,-2.36,0.88,3.14,-5.51,1.06,-7.69,3.54
Clc1ccccc1CN1CCc2nc(C3CCCCN3)ncc2C1 (configuration not stated),-3.32,-8,4.19,5.09,8.46,-1.17,5.55,-13.2,5.32,3.85,-2.09
O=C(Nc1cnccn1)[C@H]1COC[C@H]2CN(C3CCCC3)C[C@H]21,-0.257,2.7,-0.6,0.701,4.88,2.92,-0.0845,-10.3,3.96,-1.22,-1.78
COc1ccccc1CNC(=O)N1CCCC(NS(C)(=O)=O)C1 (configuration not stated),-6.57,-15.6,-5.52,-17.1,-3.82,-2.74,12.8,24,-25.7,7.06,-22.9
O=C(NCC1CC1)Nc1cnc2cc(Cl)ccc2c1O,-4.33,12.2,4.52,-10.8,-2.57,-1.62,8.89,8.61,-1.07,-1.3,-6.64
Cc1ccc(N2CC[C@H]3OCC[C@@]3(C(=O)NC(C)C)C2)nn1,-2.37,2.7,-2.16,0.317,2.15,16.7,6.85,4.31,6.93,18.3,-5.52
CN(C)C(=O)CNC(=O)Nc1cccc(Cl)c1SC(F)F,-3.28,1.39,2.42,11.5,-7.09,1.77,1.05,-0.391,1.05,-2.56,0.00979
CC(C)N1Cc2c(C(=O)N3CCOCC3)nn(C)c2C1,-3.37,-2.7,4.04,1.67,-1.66,0.955,17.3,-39.2,-1.08,5.13,4.29
O=C(c1cnn(-c2ccccc2F)c1)N1CCN(CCO)CC1,-0.313,2.67,-3.7,3.26,5.36,16.1,0.698,-20,-0.546,3.7,-1.23
COc1c(CNCc2ccc(C(=O)NC3CC3)cc2)c(C)nn1C,-3.12,8.86,-1.46,6.83,-3.18,2.8,11,9.67,1.04,12.7,-6.42
CC(C)N1CC(C(=O)NCCOc2ccc3c(c2)OCO3)CC1=O (configuration not stated),0.716,21.1,-0.48,-5.15,3.64,2.16,12.1,4.59,8.37,23.5,-9.09
CC(Cc1ccco1)NC(=O)Nc1ccc(N2CCOCC2)nc1 (configuration not stated),-3.25,15.8,-15.8,11.3,1.5,0.383,11.2,-9.28,3.43,19.5,-11.4
